# Test results taken from ChEMBL document CHEMBL3988442, “University of Dundee, Small-Polar-MMV Screening Library” (2021).
# In all, about 48,000 compounds went through this assay and about 13,000 (27%) showed an effect of 50% or more. The list shows a part of the results.
# Tested on: Wolbachia pipientis
# Assay: Anti-Wolbachia Cell-Based Screen
# Type: functional
# Set-up: scale not given: in the data most compounds retested in dose-response had high values
# Conditions: 5 µM
row,Structure (SMILES),Percent Effect [%]
1,Cc1ccccc1Cc1cnc(NC(=O)C2CNC(=O)N2)s1 (centres undefined),1.413
2,COCC1c2nnn(CC3CC3)c2CCN1C(=O)c1cnccn1 (centres undefined),-15.7
3,Cc1c(C2N3C[C@]4(C(C)C)CN2C[C@](C(C)C)(C3)C4=O)[nH]c(=O)[nH]c1=O (some centres undefined),123.1
4,Cc1nc(NCCSc2cnn[nH]2)c2c(C)noc2n1,-13.5
5,COc1ccc2c(c1)C1(CCN(Cc3ccncc3)CC1)N(C)CC2,-5.195
6,Cc1ccc2c(-c3nc4c([nH]3)CCNC4C(=O)O)cccc2n1 (centres undefined),0.6964
7,Cc1cc(N(Cc2ccccn2)C2CC2)n2nc(C(F)(F)F)nc2n1,23.9
8,O=C(O)C(F)(F)F.c1ccc(CN2CCCn3nnc(Cn4cccc4)c3C2)nc1,-7.39
9,COC(=O)c1ccc(-c2noc(CN(CCO)Cc3cccs3)n2)cc1,109.2
10,Cc1cc(C(=O)NCc2cccs2)c2c(C3CCCN3)noc2n1 (centres undefined),99.02
11,CSCc1ccc(N(C)CC2CCCN(C(C)C)C2)nc1 (centres undefined),-13.33
12,CC(C)CCC1=NC2(CCN(C(=O)N3CCN(C)CC3)CC2)C(=O)N1,15.84
13,Cc1cccc(-n2nc(CC(C)C)nc2CS(C)(=O)=O)c1,2.26
14,O=S1(=O)COCCN1CCCOc1ccc(F)cc1,1.2
15,Cn1cc(CN2CC[C@H]3C[C@@H](c4nc(C5CC5)cs4)O[C@@H]3C2)cn1,-0.3412
16,c1ccc(CSc2nnc(C3CC3)s2)nc1,-7.286
17,CN1CCC(n2nc(Cc3cccs3)nc2-c2ccncc2)CC1,-23.96
18,Cc1cccc(CN2CC[C@@H]3[C@@H](CO[C@H]3CNc3ncccn3)C2)n1.O=C(O)C(F)(F)F.O=C(O)C(F)(F)F.O=C(O)C(F)(F)F,100.3
19,COc1cnc(N2CC(N3CCOCC3)C2)nc1-c1ccnn1C,-5.867
20,O=S(=O)(Cc1cc(-c2ccccc2)no1)CC1CCCO1 (centres undefined),117.5
21,CCNc1cc2c(nn1)CCN(C(=O)c1ccc(NC3CC3)nc1)C2,18.68
22,COc1cccc(C2CC(=O)Nc3c2c(=O)n(C)c2ncnn32)c1 (centres undefined),109.5
23,Cc1cccc(-c2noc(CN3CCCC3Cn3cccn3)n2)c1 (centres undefined),3.964
24,CN(C)c1cc(CNC(=O)Nc2ccc(S(C)(=O)=O)nc2)ccn1,-6.104
25,CN1CCOCC12CCN(C(=O)C1CCC1)CC2.O=C(O)C(F)(F)F,137.1

row,Structure (SMILES),Percent Effect [%]
1,CS(=O)(=O)N1CCC2(CC1)CC(CC(=O)N1CCCC1)c1ccccc12 (centres undefined),5.675
2,Cc1cc(C)n(-c2ccc(C(C)NS(=O)(=O)CCCS(C)(=O)=O)cc2)n1 (centres undefined),5.826
3,O=C1Nc2ccccc2/C1=C1\CCCCN1,114.3
4,CN(C)Cc1nnc(C2CCCN(c3cc(C(F)(F)F)ccn3)C2)n1C (centres undefined),-6.748
5,CCN1CCNC(=O)C12CCN(C(=O)Cc1ccsc1)CC2,113.3
6,COCc1nc(C(=O)N2CCCC2c2ccccc2C)cs1 (centres undefined),8.95
7,CNc1nc(C(=O)N2C[C@H]3CC[C@@H]2CN(S(C)(=O)=O)C3)cs1,-0.32
8,CCCc1nc(C(=O)N2CCN(C(=O)c3ccc(OC)cc3)CC2)cs1,10.06
9,Cc1nc(CN(C)S(=O)(=O)c2ccc(F)cc2Br)no1,-1.638
10,Cc1nc(CCC(N)=O)cc(C2CCCN2S(C)(=O)=O)n1 (centres undefined),118
11,CC(C)CC(=O)N1CCCn2cnc(CNS(C)(=O)=O)c2C1,117
12,CN(Cc1ccsc1)C(=O)COC(=O)c1cc(Cl)c[nH]1,107.8
13,Cn1ccnc1CN(CCO)C(=O)c1nc2ccccc2s1,-11.45
14,CN(CCO)C[C@@H]1CN(C(=O)Cc2ccc3ccccc3c2)C[C@@H]1CO,-10.71
15,Cc1cccc(C)c1OCCNC(=O)CNC(=O)C1CCCC1,-3.994
16,CN(C)C(=O)NCc1cc2n(n1)CCN(C[C@H]1[C@@H]3CNC[C@@H]31)C2,-18.92
17,COc1c(CNCc2cccnc2N2CCCCC2)c(C)nn1C,105.9
18,CC(C)OCCOCc1cccc(NC(=O)NCc2cnn(C)c2)c1,2.629
19,CCCS(=O)(=O)NCc1cccnc1Oc1ccc(C)nc1,-8.382
20,CC(C)c1cc(CN(C)C(=O)CN2CCCCC2=O)no1,112.2
21,CCn1cc(CN2CCCN(C(=O)c3ccccc3C)CC2)cn1,154.9
22,CC(=O)Nc1ccc2c(c1)nc1n2[C@@H](CNCc2ccccc2)COC1,-2.529
23,O=C1CCNc2ccc(F)cc2CN1Cc1ccco1,96.92
24,COc1ccc(C2=C(C)C(N3CCc4ccccc43)=NS2(=O)=O)cc1,41.03
25,Cc1cc2ccccc2n1CCC(=O)N1CCN(C)CC1C(N)=O (centres undefined),104.9

row,Structure (SMILES),Percent Effect [%]
1,COCc1nnc2n1CCN(Cc1ccoc1)C2.O=C(O)C(F)(F)F,-3.646
2,CCC(=O)N1CCN(CCn2cccn2)c2ncccc2C1.O=C(O)C(F)(F)F,88.49
3,COc1ccc(C(=O)N2CC[C@](C)(O)[C@H](C)C2)cc1N1CCOCC1,0.3479
4,Cc1c[nH]c(CN2CCOC(c3ccc(Cl)cc3)C2)c(C)c1=O (centres undefined),100.9
5,COc1cccc(CN2CCCCCC2c2cccs2)c1O (centres undefined),-12.69
6,O=C(O)c1cccc(CC2CCN(c3cnccn3)CC2)c1,-21.8
7,Cc1noc([C@H]2CC[C@@H]3[C@@H](CCN3c3ncccn3)O2)n1,101.9
8,O=C(CN1CCOC(Cn2cccn2)C1)Nc1nncs1 (centres undefined),-3.509
9,CNC(=O)COC(=O)c1ccoc1CN1c2ccccc2CC1C (centres undefined),-15.23
10,CCNC(=O)NC[C@H]1COCc2nc3cc(OC)ccc3n21,0.3029
11,CCS(=O)(=O)Nc1ccc2c(c1)C1(CCOCC1)CN2C.O=C(O)C(F)(F)F,89.45
12,Cc1nc(C)n(CC2CCCN2Cc2nc3ccccc3n2C)n1 (centres undefined),1.241
13,CCNC(=O)Nc1ccc2c(ccn2CC(=O)N(CC)CC)c1,-5.513
14,CC(C)N1CCOCC2(CN(Cc3ccco3)CCO2)C1 (centres undefined),-3.394
15,CC(C)C(C)N1Cc2cccc(NCC(=O)N(C)C)c2C1 (centres undefined),11.84
16,CCN(Cc1cccc(Cl)c1)Cc1ncc(C(C)(C)C)o1,-36.69
17,CCS(=O)(=O)c1ccc2c(c1)OCCCO2,-4.006
18,COCC(C)N(C)C(=O)NC1CCN(S(C)(=O)=O)CC1 (centres undefined),2.159
19,CC(NC(=O)CCCOc1cccc(F)c1)c1ccncc1 (centres undefined),-15.4
20,O=C(CN1CCOCC1)N1CCC2(CCCN(C3CCOCC3)C2=O)C1 (centres undefined),102.1
21,Cc1ccc(NC(=O)Nc2cnc(N3CCN(C)CC3)nc2)cc1,130.1
22,COCC(NC(=O)c1ccc[nH]1)c1cccc(C(F)(F)F)c1 (centres undefined),-9.811
23,CN(C(=O)C1CCOCC1)[C@@H]1CCC[C@@H](N2CCCC2)[C@@H]1O,75.81
24,CCn1ncnc1C(C)Nc1cc(C)c2ccc(SC)cc2n1 (centres undefined),-5.818
25,CCN1CC2(CC1=O)CN(C(=O)COC)CCN(S(C)(=O)=O)C2 (centres undefined),-10.66

row,Structure (SMILES),Percent Effect [%]
1,Cc1cc(C(=O)N2CCCCC2C)ccc1NCC(=O)N1CCOCC1 (centres undefined),-5.879
2,COc1ccccc1C(=O)N1CCCC1c1nncn1CC(C)C (centres undefined),2.233
3,CC(C)CS(=O)(=O)Nc1ccc([C@H]2OCC(=O)N[C@@H]2CO)cc1,-5.323
4,COCC1CCN(C(=O)c2cc(-c3ccco3)nc3c(Cl)cccc23)C1 (centres undefined),-13.75
5,CC(C)NC(=O)c1ccc2nnc(C3CCN(C(=O)NC(C)C)C3)n2c1 (centres undefined),5.911
6,CC(C)N1CCC(CC(=O)NC[C@H]2CCc3ccccc3O2)CC1,10.1
7,Cc1nc2c(c(=O)n1C)CN(C(=O)C1CCCN(C(N)=O)C1)C2 (centres undefined),11.31
8,Cn1nc(C#N)c2c1CN(C(=O)c1c[nH]cn1)CCC2,-11.9
9,CC(C)Cc1noc(CNc2cc3c(cc2Cl)OCCCO3)n1,11.73
10,O=C(Cn1ccnc1)N1C[C@@H]2CC[C@H](Oc3ccccc3Cl)[C@@H]2C1,-8.109
11,Cc1nc(C)n(Cc2cccc(NC(=O)NC(C)(CO)C3CC3)c2)n1 (centres undefined),-1.537
12,CC(=O)NC1CCCN(Cc2ccc(OCc3ccccn3)cc2)C1 (centres undefined),-5.429
13,CC(=O)c1cnc(NCCc2csc(-c3cnccn3)n2)nc1C,-3.465
14,Cc1ncsc1C(=O)NCc1cc2n(n1)CCN(C(=O)N(C)C)C2,-4.389
15,CCOc1ccccc1C(CC(=O)N(C)c1ccccc1)NC(C)=O (centres undefined),3.437
16,CN(c1cccnc1N1CCCC1)S(=O)(=O)c1cccs1,3.267
17,CC(C)c1nc(CN2CCN(C(C)c3nc(C4CC4)no3)CC2)no1 (centres undefined),0.3475
18,O=C(c1cccnc1)N1CCC(c2nc(O)cc(-c3ccncc3)n2)C1 (centres undefined),89.59
19,O=C(c1cccn1Cc1cccs1)N1CCN2CCCCC2C1 (centres undefined),106.1
20,O=C(c1ccc(S(=O)(=O)NCC(F)F)cc1)N1C[C@H]2CNC[C@H]2C1,19.64
21,CN(Cc1ccco1)[C@@H]1CN(C(=O)c2ccnnc2)C[C@@H]2CCCO[C@@H]21.O=C(O)C(F)(F)F,1.243
22,CNC(=O)[C@@]12CCC3(CCN(C(=O)C(C)C)CC3)[C@@H]1CN(S(C)(=O)=O)C2,104.1
23,Cc1nc(C)n(CC2CCCN2CC(=O)N(C)Cc2ccc(C)o2)n1 (centres undefined),1.913
24,Cc1cnn(CC2CN(Cc3nccn3C)CCO2)c1 (centres undefined),-4.713
